This is a sample that favours compounds with a hit; in the whole collection about 0.5% have one here.
AddAB inh: less growth of phage-infected E. coli with AddAB | actives 0.29% (n = 330,000) | E. coli expressing H. pylori AddAB, absorbance growth | inhibition, % at 11.9 µM | AID 435030; in the data active means inhibition above about 12%;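 further: 0% = vehicle wells of infected cells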
E coli growth-1: E. coli growth inhibition | AID 1053175 | actives 0.21% (n = 330,000) | OD600 absorbance (test concentration not listed) | Escherichia coli growth, OD600, 23 h; hits give low values;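 active means OD600 absorbance below the run mean of sample wells minus 3.6 SD, in any replicate, cut at about 0.56 in these data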
Tat export inh: E. coli Tat transport inhibition. actives 0.036% (n = 340,000). inhibition, % at 10 µM. AID 488895. E. coli MC4100 TorA-mCherry Tat export, fluorescence;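 active means mean replicate inhibition at least 50% and at least half of replicates individually reaching 50%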;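 further: exported cargo escapes ClpAP degradation while cytoplasmic cargo is degraded and loses fluorescence; 0% = median of neutral control wells and 100% = median of NaSCN control wells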
phage Ecoli inh: E. coli growth loss with phage present; growth absorbance; inhibition, % at 11.9 µM; actives 0.26% (n = 360,000); AID 651602; in the data active means inhibition above about 11%
E coli growth-2: bacterial growth inhibition, counter-screen for AddAB inhibitors; E. coli V3065 growth, OD600 absorbance, 18 h; inhibition, % at 11.9 µM; actives 0.27% (n = 330,000); AID 449728;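 active means inhibition above the campaign's mean inhibition across all tested compounds plus 3 SD, cut at about 9.9% in these data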;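 further: uninfected addAB+ strain grown without phage in ampicillin broth; 0% = DMSO wells and 100% = ciprofloxacin 0.95 µg/ml wells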
AddAB conf: growth loss of T4-infected E. coli expressing H. pylori AddAB, confirmed; shares compounds with AddAB inh; E. coli V3065 expressing H. pylori AddAB, T4 phage, OD; T4 phage with gene 2 nonsense mutations; inhibition, % at 11.9 µM; actives 64% (n = 880); AID 488942;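 active means mean inhibition above a set limit taken from the earlier primary screen, cut at about 13% in these data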;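 further: higher means less bacterial growth since AddAB block lets phage replicate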
RecBCD counter: counter-screen: growth loss of RecBCD+ E. coli with mutant T4 phage. shares compounds with AddAB inh. E. coli V66 + mutant T4 phage, OD growth. inhibition, % at 11.9 µM. actives 73% (n = 880);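 active means mean inhibition above the mean of solvent-only control wells plus 3 SD, cut at about 4% in these data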;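 further: optical density read after an 18 h incubation at 37 °C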
Bact viability: reduces bacterial viability, AddAB inhibitor counter-screen; inhibition, % at 11.9 µM; actives 35% (n = 880); shares compounds with AddAB inh; AID 488956; absorbance (AddAB counterscreen); in the data active means inhibition above about 25%
RecBCD conf: growth loss of phage-infected V66 E. coli, RecBCD confirmation screen; shares compounds with phage Ecoli inh; E. coli V66 + T4 2- phage, growth OD; inhibition, % at 11.9 µM; actives 45% (n = 890); AID 651982;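 active means mean inhibition over triplicates exceeding the hit threshold derived in the original primary screen, cut at about 11% in these data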
Ecoli viability: bacterial viability inhibition counter-screen for RecBCD; AID 651983; E. coli viability, absorbance (OD) growth; shares compounds with phage Ecoli inh; actives 29% (n = 890); inhibition, % at 11.9 µM; in the data active means inhibition above about 20%;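 further: E. coli strain V66 grown with compound alone and no phage infection; 0% = bacteria with DMSO vehicle only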
AddAB counter: growth loss of phage-infected AddAB E. coli, RecBCD counter-screen | shares compounds with phage Ecoli inh | inhibition, % at 11.9 µM | AID 651984 | actives 45% (n = 890) | E. coli expressing H. pylori AddAB + T4 phage, OD growth; gene 2 mutant T4, recBCD-deleted host;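 active means mean inhibition above the solvent-only control wells' mean plus 3 SD, cut at about 22% in these data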;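 further: higher means less bacterial growth from phage killing when AddAB is blocked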
An asterisk follows results filed as active; / = no result shown.

SMILES | AddAB inh | E coli growth-1 | Tat export inh | phage Ecoli inh | E coli growth-2 | AddAB conf | RecBCD counter | Bact viability | RecBCD conf | Ecoli viability | AddAB counter
O=C(O)CC1SC(=NN=CC2CC=CCC2)NC1=O (configuration not stated) | / | 0.706 | / | / | / | / | / | / | / | / | /
CC(=O)NC(c1ccc(C)cc1)c1cc([N+](=O)[O-])c2cccnc2c1O (configuration not stated) | 1.2 | 0.681 | -9.1 | 1.4 | 1.1 | / | / | / | / | / | /
C=C1CCN(C(Cc2ccccc2)C(=O)NCCCc2ccccc2)S(=O)(=O)c2ccccc21 (configuration not stated) | / | 0.708 | / | / | / | / | / | / | / | / | /
CC(C)C(=O)NC(c1ccco1)c1ccc2cccnc2c1O (configuration not stated) | 16.1* | / | -11.2 | 21.1* | 15.4* | 5.6 | 14.7* | 4.8 | 4.5 | 8.4 | 16.6
O=C(NN=Cc1cccnc1)c1ccco1 | / | 0.62 | / | / | / | / | / | / | / | / | /
CC(C)C(=O)NC(c1cccc([N+](=O)[O-])c1)c1ccc2cccnc2c1O (configuration not stated) | 18.2* | 0.6 | -0.9 | 23.0* | 22.8* | 27.0* | 21.8* | 21.9 | 16.4* | 20.9* | 27.6*
CCCCC(=O)NC(c1cccs1)c1cc(Cl)c2cccnc2c1O (configuration not stated) | 15.8* | 0.655 | -4.8 | 17.1* | 17.7* | 20.8* | 17.4* | 16.2 | 10.5 | 10.5 | 19.0
O=C1c2ccccc2C(=O)c2[nH]c(=O)[nH]c21 | 15.2* | 0.408* | -22.4 | 16.4* | 10.3* | 17.2* | 17.2* | -6.9 | 15.0* | 14.0 | 29.4*
CC1(C)OC2C(CO)OC(n3c(N4CCCCC4)nc4c(N)ncnc43)C2O1 (configuration not stated) | / | 0.621 | / | / | / | / | / | / | / | / | /
Cc1c(-n2cc(C(=O)O)c(=O)c3cc(F)c(N4CCCC4)c(F)c32)c(=O)n(-c2ccccc2)n1C | 1.2 | 0.693 | -15.0 | 2.8 | 2.0 | / | / | / | / | / | /
Cc1cc(C)c2c(N=NN3CCOCC3)[nH]nc2n1 | 76.9* | 0.674 | -5.4 | 11.6* | 17.0* | 70.7* | 4.2* | 33.5* | 5.7 | 6.1 | 32.2*
Oc1ccc2ccccc2c1C=Nc1nc2c(s1)CCCC2 | / | 0.636 | / | / | / | / | / | / | / | / | /
Nc1ccc2oc(-c3cccc(Br)c3)nc2c1 | -0.9 | 0.69 | -2.2 | / | -1.1 | / | / | / | / | / | /
O=C(O)CCCCCN1C(=O)C(O)=C(C(=O)C=Cc2ccccc2)C1c1cccc([N+](=O)[O-])c1 (configuration not stated) | / | 0.718 | / | / | / | / | / | / | / | / | /
COc1cccc(C(=O)NC2C(=O)N3C(C(=O)O)=C(COC(C)=O)CSC23)c1 (configuration not stated) | 1.3 | / | 0.1 | 0.7 | -0.3 | / | / | / | / | / | /
CCOc1ccc(NC(=O)Cn2cc(C(=O)c3ccco3)c3ccccc32)cc1 | 12.7* | 0.626 | 1.7 | 12.2* | 13.5* | 9.8 | 9.7* | 11.7 | 7.0 | 10.6 | 4.6
CC(=O)NC(c1ccccc1)c1cc(Cl)c2cccnc2c1O (configuration not stated) | 17.2* | 0.634 | 23.2 | 12.7* | 17.6* | 10.6 | 15.2* | 3.8 | 5.1 | 8.9 | 9.7
COC(=O)C(C)NC(=S)N1CCN(c2c(F)cc3c(=O)c(C(=O)O)cn(C4CC4)c3c2OC)CC1C (configuration not stated) | 102.8* | 0.0665* | 16.9 | 99.5* | 101.9* | 102.0* | 99.6* | 101.7* | 104.1* | 104.4* | 103.8*
O=C(Nc1nnc(-c2ccccc2)o1)c1ccc(Cl)cc1 | 13.3* | 0.333* | -12.8 | 24.0* | 7.2 | 32.9* | 27.4* | 20.9 | 18.5* | 20.2* | 20.3
CCn1cc(C(=O)O)c(=O)c2ccc(C)nc21 | 98.0* | 0.063* | 2.8 | 82.0* | 82.3* | 94.1* | 32.5* | 90.2* | 45.2* | 78.3* | 99.5*
C[C@H]1COc2c(N3CCN(C)CC3)c(F)cc3c(=O)c(C(=O)O)cn1c23 | 98.3* | / | 147.8* | 99.7* | 99.0* | 102.1* | 101.0* | 101.8* | 104.2* | 105.7* | 105.5*
CCCCCn1nc(C)c(C=NNC(=O)c2ccoc2C)c1C | / | 0.663 | / | / | / | / | / | / | / | / | /
Nc1nc(N)c2c(ccc3nccc32)[nH]1 | 93.3* | / | 11.4 | 95.9* | 95.4* | 97.5* | 90.7* | 101.9* | 100.8* | 103.0* | 101.7*
CS(=O)(=O)n1nc(-c2ccc(Cl)cc2)nc1N | -0.9 | 0.665 | 4.3 | 2.0 | -1.7 | / | / | / | / | / | /
O=C(NNC(=O)c1cc2cc(Br)ccc2oc1=O)c1ccc(O)cc1O | 23.7* | 0.687 | -3.7 | 18.0* | 23.2* | 11.3 | 13.9* | 13.3 | 2.8 | 6.0 | 8.3
SMILES | AddAB inh | E coli growth-1 | Tat export inh | phage Ecoli inh | E coli growth-2 | AddAB conf | RecBCD counter | Bact viability | RecBCD conf | Ecoli viability | AddAB counter
O=C(Nc1cccnc1)c1ccc([N+](=O)[O-])s1 | 99.4* | 0.07* | -3.9 | 16.9* | 69.4* | 99.9* | 18.2* | 47.2* | 7.7 | 10.9 | 86.1*
Cc1onc(-c2ccccc2)c1C(=O)NC(=S)NNC(=O)c1ccccc1O | 24.2* | 0.624 | 1.6 | 23.8* | 25.3* | 24.7* | 24.3* | 24.6 | 13.8* | 17.1 | 29.1*
CN(C1CCCCC1)S(=O)(=O)c1ccc(NC(=O)c2ccc(Br)o2)cc1 | 2.1 | 0.742 | 6.0 | 3.7 | -0.4 | / | / | / | / | / | /
COc1c(O)cc2oc(-c3ccc(O)cc3)cc(=O)c2c1O | 3.3 | 0.63 | -7.2 | 3.0 | -1.0 | / | / | / | / | / | /
O=C(NN=CC1=Cc2ccccc2OC1)c1ccncc1 | / | 0.725 | / | / | / | / | / | / | / | / | /
CCON=C(C)c1c(O)c(CC)c(-c2ccccc2)n(-c2ccccc2)c1=O | / | 0.696 | / | / | / | / | / | / | / | / | /
c1ccc(-n2ncc3c(N4CCC5(CC4)OCCO5)ncnc32)cc1 | 0.9 | 0.776 | -9.9 | 1.1 | 2.2 | / | / | / | / | / | /
c1coc(CNc2nc3ccccc3s2)c1 | -1.7 | 0.677 | -1.1 | 1.2 | 2.1 | / | / | / | / | / | /
COc1ccc(C(=O)Oc2ccc(C=NNC(=O)Cc3ccc([N+](=O)[O-])cc3)cc2)cc1 | / | 0.671 | / | / | / | / | / | / | / | / | /
C#CCOCCOCCOCCNc1nc(N2CCN(C(=O)Cn3cc(CCCN=C(N)N)nn3)CC2)nc(N2CCN(C(=O)C(C(C)C)n3cc(CCO)nn3)CC2)n1 (configuration not stated) | / | 0.688 | / | / | / | / | / | / | / | / | /
Cc1nc(SCC(=O)Nc2ccc(N3CCOCC3)cc2)nc(C)c1C | 13.6* | 0.665 | -10.5 | 13.5* | 13.1* | 9.0 | 9.1* | 4.5 | 6.1 | 9.8 | 0.4
O=C1C=C(c2cccc(CO)c2)CC(c2ccc3c(c2)OCO3)C1 (configuration not stated) | / | 0.645 | / | / | / | / | / | / | / | / | /
O=C1c2ccccc2NC(c2ccc(-c3cccc([N+](=O)[O-])c3)o2)N1O (configuration not stated) | 26.6* | 0.634 | -3.2 | 22.0* | 25.1* | 21.3* | 19.9* | 17.4 | 9.2 | 14.4 | 11.8

Screens from PubChem BioAssay.
